Screening data as filed in PubChem BioAssay.
Anthrax LF inh2 = Bacillus anthracis LF protease inhibitors, primary screen, biochemical, multiplex microsphere, MLPCN library; hit rate 0.12% among 360,000; inhibition, % at 10 µM; multiplex microsphere protease cleavage assay; Lethal factor (Bacillus anthracis), P15917; further: plate controls were buffer without enzyme for full effect and enzyme alone for no effect
BoNT A protease = BoNT/A light chain protease inhibitors, primary screen, biochemical, flow cytometry, MLPCN library | Botulinum neurotoxin type A light chain protease (Clostridium botulinum A str. ATCC 3502) | multiplex microsphere protease substrate cleavage | inhibition, % at 10 µM | hit rate 0.17% among 360,000; further: plate controls were buffer without enzyme for full effect and enzyme alone for no effect
Bead autofluor = counter-screen for toxin protease inhibitors: compound fluorescence; compound autofluorescence counterscreen, microsphere flow cytometry; stronger effect = higher value; fluorescence intensity (concentration not given with the values); hit rate 3.1% among 360,000; AID 624483; in the data active means fluorescence intensity above about 16000; inconclusive means no clear call, values can overlap the other calls
SARS 3CLpro inh = SARS-CoV 3CLpro protease inhibitors, primary screen, biochemical, quenched FRET. Replicase polyprotein 1ab (Severe acute respiratory syndrome coronavirus), P0C6X7. recombinant SARS-CoV 3CLpro, quenched FRET peptide cleavage. inhibition, % at 6 µM. hit rate 0.14% among 290,000. AID 1706, 2009; in the data active means inhibition above about 12%
BoNT-F LC inh = BoNT/F light chain protease inhibitors, primary screen, biochemical, flow cytometry, MLPCN library; hit rate 0.22% among 360,000; inhibition, % at 10 µM; Botulinum neurotoxin type F light chain protease (Clostridium botulinum); Multiplex microsphere protease cleavage assay; in the data active means inhibition above about 35%, passing the limit was not always enough; inconclusive means no clear call, values can overlap the other calls; further: plate controls were buffer without enzyme for full effect and enzyme alone for no effect
DUSP3 inh = VHR1 phosphatase inhibitors, primary screen, biochemical, absorbance, uHTS. recombinant VHR phosphatase, pNPP absorbance. inhibition, % at 13.3 µM. hit rate 0.52% among 290,000; in the data active means inhibition above about 50%
Target sequence (P51452 whole entry, looked up): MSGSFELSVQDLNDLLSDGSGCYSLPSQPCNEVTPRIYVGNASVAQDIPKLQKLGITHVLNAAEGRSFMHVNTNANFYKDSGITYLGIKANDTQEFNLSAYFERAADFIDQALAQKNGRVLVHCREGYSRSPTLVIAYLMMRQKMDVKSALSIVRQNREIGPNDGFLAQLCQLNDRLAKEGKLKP
Active calls of the source: *; ? = inconclusive; · = no result shown. Hits are enriched below; roughly 3.9% of the tested compounds scored in any of these assays. Unless noted, no stated cut-off is given here; in the data, active means inhibition above about 30%; inconclusive means no clear call, values can overlap the other calls; inactive means below that.

SMILES | Anthrax LF inh2 | BoNT A protease | Bead autofluor | SARS 3CLpro inh | BoNT-F LC inh | DUSP3 inh
COc1ccc(C)cc1-n1nnnc1SCc1nc(N)nc(N(C)C)n1 | 1 | 0 | 3870 | · | -6 | ·
CCOC(=O)COc1ccc2c(c1)C(=O)CC1(CCN(C(C)=O)CC1)O2 | -3 | -2 | 23933* | 1 | -2 | 18
CN(C)S(=O)(=O)N(CC(=O)N(Cc1ccccc1)Cc1ccccc1)c1ccccc1 | 1 | 0 | 22498* | -5 | 0 | 25
N#Cc1cccc(NC(=O)c2cc(C3CCCCN3C(=O)c3cccs3)on2)c1 (configuration not stated) | -8 | -1 | 4047 | · | -6 | ·
CCOC(=O)CSc1nnc2n(C3CCCCC3)c(=O)c3c4c(sc3n12)CCCC4 | -2 | 0 | 23468* | -2 | -2 | 29
CCOc1cc(NC(=S)NCC2CCCO2)c(OCC)cc1NC(=O)c1ccccc1C (configuration not stated) | -16 | 0 | 9208 | 6 | 4 | 20
O=S(=O)(c1cccs1)N1CCN(c2ccccn2)CC1 | -3 | 0 | 22816* | 7 | -1 | -9
O=[N+]([O-])/C=C/c1cn(Cc2ccc(Cl)cc2)c2ccccc12 | 21 | 39* | 4418 | 7 | 12 | 15
O=S(=O)(c1cccc(-c2cn3ccccc3n2)c1)N1CCCCC1 | -4 | -1 | 5858 | 2 | -9 | 19
O=C(COc1ccccc1)N1CCNC1=O | -2 | 2 | 21620* | -4 | 2 | 7
COc1ccc(-c2cc(C(F)F)n3ncc(C(=O)N4CCN5CCCC5C4)c3n2)cc1 (configuration not stated) | -16 | 12 | 17221* | 1 | 16 | 4
CC(C)CCNC(=O)C1CCN(c2nc3ccccc3o2)CC1 | -7 | -2 | 16365* | 2 | -3 | 25
CC(C)COC(=O)N1CCN(S(=O)(=O)c2ccc3c(c2)CCC3)CC1 | -3 | -2 | 5999 | · | -3 | ·
Cc1cc(NC(=O)Nc2ccc(OCc3ccccc3)cc2)n(C)n1 | -6 | -4 | 4025 | -2 | -20 | 16
O=C1CSC(c2ccccn2)N1c1ccccc1 (configuration not stated) | 0 | 2 | 21482* | -1 | 6 | 10
Cc1ccc(OCC(=O)Nc2cc(C)on2)c([N+](=O)[O-])n1 | -3 | 0 | 4250 | -1 | -4 | 26
Cc1c(C(=O)NCC2CCCO2)oc2ccc(S(=O)(=O)N3CCCC3)cc12 (configuration not stated) | -3 | 0 | 8894 | 0 | -11 | 0
CCOC(=O)c1c(C)[nH]c(C(=O)COC(=O)CN2C(=O)C3CCCCC3C2=O)c1C (configuration not stated) | 7 | 2 | 9323 | 4 | -1 | 18
O=C(CN1C(=O)COc2ccccc21)N(Cc1cccnc1)Cc1cccc(F)c1 | 0 | ? | 16903* | 0 | -4 | 18
O=C(c1ccc(-n2cncn2)c([N+](=O)[O-])c1)N1CCN(S(=O)(=O)c2cccc(F)c2)CC1 | -2 | ? | 6502 | · | -16 | ·
COC(=O)C1=C(Nc2ccc(C)cc2)C=C(C)C(C(=O)OC)C1c1ccc(OC)cc1 (configuration not stated) | -6 | -1 | 6441 | 2 | -6 | 4
Cc1cc(N(CN2CCCC2=O)C(=O)c2ccc(F)cc2)no1 | -2 | 0 | 20214* | -5 | 0 | 30
CC(C)CNS(=O)(=O)c1ccc(CCC(=O)NC2CCCC2)cc1 | 2 | -1 | 4801 | 2 | 3 | 52*
COc1ccc(Cn2c(CCC(=O)NCc3ccco3)nc3cccnc32)cc1 | -1 | 2 | 22452* | -3 | -2 | 29
Cn1cnnc1SCC(=O)c1c[nH]c2ccccc12 | 6 | -6 | 25248* | -5 | -9 | 30
SMILES | Anthrax LF inh2 | BoNT A protease | Bead autofluor | SARS 3CLpro inh | BoNT-F LC inh | DUSP3 inh
Nc1c(C(=O)CSc2nccn2-c2cccc(F)c2)c(=O)[nH]c(=O)n1C1CC1 | -3 | 0 | 3785 | · | -1 | ·
O=C(/C=C/[C@H]1O[C@@H](n2ccc(=O)[nH]c2=O)[C@H](O)[C@@H]1O)NCCCc1ccccc1 | -1 | 1 | 6072 | · | -3 | ·
O=C(NCC12CC3CC(CC(C3)C1)C2)c1nc2ncccn2n1 | -8 | 2 | 19103* | 0 | 0 | 22
Cc1ccc(N2CC(C(=O)NCCCn3ccnc3)CC2=O)cc1 (configuration not stated) | 0 | -2 | 16950* | 4 | -3 | 18
COc1cccc(-n2c(SCC#N)nnc2-c2cnccn2)c1 | -8 | 3 | 15146 | -3 | 4 | 10
CSCCC(NC(=O)C1CC1)c1nc2ccccc2[nH]1 (configuration not stated) | 0 | 0 | 20590* | 1 | -3 | 12
O=C1NC2(CCCCC2)N=C1c1ccc(Br)cc1 | 0 | 0 | 4559 | -4 | 12 | 55*
O=C(c1ccc(NS(=O)(=O)c2cccc(C(F)(F)F)c2)cc1)N1CCCC1 | 2 | 3 | 5405 | 4 | 1 | 19
CCOc1cc(NC(=S)Nc2ccccc2OC)c(OCC)cc1NC(=O)c1ccccc1C | -5 | 1 | 16184* | 0 | -2 | 22
CC(C)NS(=O)(=O)c1ccc(OCC(=O)N2CCN(Cc3ccc4c(c3)OCO4)CC2)c(Cl)c1 | 0 | 0 | 20603* | -9 | 1 | 30
COc1ccc(N2CCN(C(=O)Cc3ccc(-n4c(=O)[nH]c5ccccc5c4=O)cc3)CC2)cc1 | -1 | -1 | 4148 | 6 | 10 | 9
O=C1NC2(CCCC2)N=C1c1ccc(Cl)cc1 | 0 | -2 | 23960* | 2 | -2 | 26
Cc1ccc(S(=O)(=O)N2CCCCC2)cc1NC(=O)c1ccncc1 | -5 | -1 | 6185 | · | -13 | ·
COc1ccccc1/C=C/C(=O)NCC(=O)N/N=C/c1ccccc1 | -2 | -2 | 3350 | 4 | -7 | 10
COCCNC(=O)C(c1ccc(C)o1)N(Cc1ccc(OC)cc1)C(=O)Cn1nnc2ccccc21 (configuration not stated) | 0 | 0 | 4643 | -1 | 8 | 23
CS(=O)(=O)N1CCC(C(=O)Nc2ccc(Cl)cc2Cl)CC1 | -4 | 0 | 3793 | · | -1 | ·
COc1ccc(CCC(=O)N2CCC3(CC2)OCCO3)cc1 | -5 | 0 | 16327* | 1 | 0 | 12
CCN(CC)c1ccc2nc3ccccc3[n+](CC)c2c1 | 1 | 2 | 3328 | 1 | -21 | -14
Nc1cc2c(cc1C(=O)c1ccc(Cl)cc1)OCCO2 | -3 | ? | 22401* | 7 | -1 | 24
COc1cc(S(=O)(=O)N2CCOCC2)ccc1NC(=O)COC(=O)CC12CC3CC(CC(C3)C1)C2 | -3 | -2 | 24036* | 0 | -6 | 19
